Source: PubChem BioAssay (Columbia University Molecular Screening Center)
An excerpt weighted towards active compounds, which were near 1.4% of everything screened.
NFkB transloc pot = enhances IL-1B driven NFkB nuclear translocation | activation, % at 2 µM | actives 0.3% (n = 94,000) | HUVEC IL-1B NFkB p65 nuclear translocation imaging | AID 819;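 active means activation above 40%, about the mean plus 3 SD, also judged a hit on visual image review; inconclusive means activation above 40% but not a hit on visual review; inactive means activation not above 40% and no visual hit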;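 further: percent activation is computed from the nuclear over cytoplasmic p65 intensity ratio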
Insulin prom inh = TRM-6 insulin promoter activity inhibition; AID 1273; inhibition, % at 2 µM; actives 0.9% (n = 130,000); TRM-6 cells (human fetal islet line), insulin promoter-eGFP reporter, imaging; reporter expression induced with tamoxifen;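 active means inhibition above the mean plus 3 SD, with well images judged a real hit on visual review, cut at about 60% in these data, passing the limit was not always enough; inconclusive means inhibition over the cutoff but images rejected on review; inactive means inhibition not above the cutoff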
IL1B NFkB inh = blocks IL-1B driven NFkB nuclear translocation in HUVEC cells; HUVEC IL-1B NFkB p65 nuclear translocation imaging; inhibition, % at 2 µM; actives 0.43% (n = 94,000); AID 796;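 active means inhibition above about 30% together with a positive call from visual inspection of the well image, limit read from the data; inconclusive means inhibition above a set limit but visual check negative; inactive means inhibition not above a set limit, visual check negative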;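 further: nuclear over cytoplasmic p65 intensity ratio measured by imaging; 0% = IL-1B stimulated DMSO wells and 100% = unstimulated DMSO wells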
HUVEC tox IL1B = HUVEC cytotoxicity counter-screen, IL-1B stimulated; HUVEC cell count loss, Hoechst imaging; cell count reduction, % at 2 µM; actives 0.41% (n = 94,000); AID 845;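 active means cell count reduction more than 3 SD above the screen-wide mean, cut at about 70% in these data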;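 further: normalized per plate to untreated control cells as the no-loss baseline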
* marks the source's active call; other numbers are inactive results; i = inactive; u = inconclusive; x = not tested or not shown; ! = not active in a repeat.

SMILES	NFkB transloc pot	Insulin prom inh	IL1B NFkB inh	HUVEC tox IL1B
COc1ccc(-c2c(C#N)c(C)nc3c2C(=O)c2ccccc2-3)cc1	0.1	89.5*	-0.1	-2.0
CCSc1nc2ccccc2[nH]1	-9.0	100.0*!	9.0	1.3
O=C(O)c1ccc(C(=O)O)c(C(=O)c2ccccc2)c1	-19.4	x	19.4	79.8*
COC(=O)c1sccc1NC(=O)c1cc(-c2ccc(C)cc2C)nc2ccccc12	11.2	50.0	-11.2	-4.1
O=C(Nc1ccc(N2CCOCC2)cc1)c1ccc2nc(-c3ccco3)c(-c3ccco3)nc2c1	28.9	-8.1	-28.9	11.1
Cc1ccc(NC(=O)CSc2nc(O)c(Cc3ccccc3)c(=O)n2-c2ccccc2)cc1	x	-44.1	x	x
Cc1onc(-c2ccccc2Cl)c1C(=O)Nc1ccccc1	0.1	22.2	-0.1	-12.7
O=S(=O)(C/C(=C/CO)S(=O)(=O)c1ccccc1)c1ccccc1	-50.6	x	50.6*	3.3
Cc1nc2ccccn2c1C(=O)N=Nc1c(O)[nH]c2ccccc12	x	6.5	x	x
CCCN(CCC)CCNc1c(NC2CCN(C(=O)OCC)CC2)c(=O)c1=O	10.6	x	-10.6	3.6
CCOC(=O)c1[nH]c2ccc(OC)cc2c1NC(=O)CCN1CCCC(C)C1 (stereo not given)	-0.7	x	0.7	-12.4
O=C(C1CCCN(S(=O)(=O)c2ccc(Br)s2)C1)N1CCCCCC1 (stereo not given)	-32.8	-44.8	32.8*	-2.9
CC(=O)Nc1ccc(NC(=O)CCSCCc2ccccn2)cc1	x	-5.9	x	x
O=S(=O)(c1ccc(F)cc1)N1CCN(c2ccccn2)CC1	x	28.6	x	x
Cc1ccc(OCC(=O)Nc2sc3c(c2C#N)CCC3)cc1	59.1*	44.2	-59.1	24.9
CCN(CC)C(=O)CSc1nnc(-c2ccccc2)n1-c1ccccc1	-37.9	21.4	37.9*	-42.3
c1ccn2cc(-c3ccc4c(c3)OCCO4)nc2c1	x	71.4*	x	x
CCn1nnc2sc3c(c2c1=O)CCC(C)C3 (stereo not given)	18.8	78.4*	-18.8	-3.7
CC(C)OC(=O)CCC1(C(=O)O)CCC(=O)NC1 (stereo not given)	15.2	x	-15.2	-7.1
N#Cc1ccccc1S(=O)(=O)c1ccccc1C(=O)Nc1ccccc1	x	-54.5	x	x
Nc1cc(=O)[nH]c(=S)n1-c1cccc(C(F)(F)F)c1	-9.7	60.0*	9.7	21.5
CN1C(=S)SC(C)(C)C1NO (stereo not given)	-5.5	-11.4	5.5	-52.5
COc1ccnc(Oc2ccccc2)c1C(=O)N/C=N/OCc1ccc(F)cc1Cl	-14.3	35.3	14.3	94.9*
CCC(c1nc2ccccc2c(=O)n1CCCn1ccnc1)N1C(=O)c2ccccc2C1=O (stereo not given)	u	21.6	-48.0	3.7
CCc1cc(C(=O)N=Nc2c(O)[nH]c3c(Br)cc(Br)cc23)c2ccccc2n1	x	6.7	x	x
SMILES	NFkB transloc pot	Insulin prom inh	IL1B NFkB inh	HUVEC tox IL1B
O=c1[nH]c2cccnc2n1Cc1ccccc1	1.8	82.1*	-1.8	-17.9
Cc1cccc(CS(=O)(=O)c2nnc([C@H](Cc3ccccc3)NC(=O)OC(C)(C)C)o2)c1	-8.4	31.2	8.4	13.5
O=C1CC(C(=O)Nc2ccc(Br)cc2)C2(CCCC2)O1 (stereo not given)	-24.9	25.0	24.9	82.1*
CC1CCCCN1C(=O)COc1ccccc1F (stereo not given)	x	0.0	x	x
Cc1ccc(NC(=O)/C=C\C(=O)NCC(=O)O)cc1	x	52.9	x	x
O=C(CCNS(=O)(=O)c1cccs1)N1CCc2ccccc2C1	-98.9	24.2	98.9*	-3.5
COc1ccccc1NC(=O)Cc1nnc(SCC(=O)Nc2ccccc2F)n1C	x	0.0	x	x
CCOc1ccc2nc(NCCO)[nH]c2c1	23.8	x	-23.8	-13.2
Cc1ccc(C)c(S(=O)(=O)NCc2ccc(C(=O)N3CCCCCC3)cc2)c1	x	76.9*	x	x
COc1cc(/C=C\C(=O)NCc2ccc3c(c2)cc(C)n3C)cc(OC)c1OC	x	-7.3	x	x
CCC(=O)n1nc(-c2ccccc2)nc1NCc1ccccc1	19.9	86.0*	-19.9	-2.1
CCCNC(=O)OCCC12CC3CC(CC(C3)C1)C2	x	69.2*	x	x
COc1ccc(-c2nc(-c3ccccc3)[nH]c(=O)c2C#N)cc1	6.8	x	-6.8	-36.4
Cc1onc(-c2ccccc2Cl)c1C(=O)Nc1cc(=O)n(C)c(=O)n1C	-17.6	50.0	17.6	88.8*
CC(C)C(=O)Nc1cccc(NC(=O)CCN2C(=O)c3ccccc3S2(=O)=O)c1	12.5	-54.7	-12.5	7.4
O=C(NCC1c2ccccc2CCN1C(=O)CN1C(=O)c2ccccc2C1=O)C1CCCCC1 (stereo not given)	9.9	22.6	-9.9	-17.0
CCSc1nc(N)c2c(C)c(C)sc2n1	34.2	77.8*	-34.2	-40.7
CCO/C(=C/c1sc2ccc(OC)cc2[n+]1CCCS(=O)(=O)[O-])CC	-6.8	11.1	6.8	14.7
COc1cccc(OC)c1C(=O)Nc1cc(C)nn1-c1nc2ccccc2[nH]1	x	68.4*	x	x
COc1ccc2nc(SCC(=O)N3CCN(c4ccccc4F)CC3)c(C#N)cc2c1	-45.6	31.2	45.6*	1.3
COc1ccc(NC(=O)c2cccnc2Nc2ccc(OC)cc2)cc1	8.5	73.7*	-8.5	-11.4
O=C(O)C1C2C=CC(C2)C1C(=O)NCc1cccnc1 (stereo not given)	-0.8	61.3	0.8	-4.9
O=C(NC1CCCCC1)C(c1ccncc1)N(CC1CCCO1)C(=O)C(F)(F)F (stereo not given)	-6.9	90.0*	6.9	-43.1
Cc1ccc(S(=O)(=O)Oc2ccc(C)cc2/C=N/N=C2\NC(=O)C(C)S2)cc1 (stereo not given)	-4.4	79.0*	4.4	5.8
CCn1nc(NC(=O)c2ccccn2)c2cc3cccc(C)c3nc21	50.7*	x	-50.7	-13.6
SMILES	NFkB transloc pot	Insulin prom inh	IL1B NFkB inh	HUVEC tox IL1B
COc1ccc(C(=O)OCC2CC(c3ccccc3)=NO2)cc1OC (stereo not given)	x	26.3	x	x
CN(C)c1nc(NC(C)(C)C)nc(SCC(=O)Nc2ccccc2)n1	x	80.5*	x	x
CCn1nc(NC(=O)c2ccncc2)c2cc3cccc(C)c3nc21	-0.2	x	0.2	9.4
CC(=O)Nc1ccc(NC(=O)C(Cc2ccccc2)NC(=O)C2CCCCC2)cc1 (stereo not given)	x	64.3*	x	x
CCOC(=O)c1[nH]c2cc3c(cc2c1NC(=O)CN1CCc2ccccc2C1)OCO3	1.7	x	-1.7	7.2
COC(=O)C(/C=N/OCc1ccc([N+](=O)[O-])cc1)NC(=O)c1ccccc1 (stereo not given)	43.9*	-27.6	-43.9	-3.2
COC(=O)Cn1c2ccc(F)cc2c2nc(C)sc21	21.4	x	-21.4	-7.7
O=C(CCC(=O)N(CC(=O)NC1CCCC1)C1CCCC1)Nc1ccccn1	127.4*	9.1	-127.4	6.1
O=C(CSCc1nc2ccccc2[nH]1)Nc1ccccc1	-12.2	3.5	12.3	4.2
O=C(c1cc2n(n1)C(C(F)(F)F)CC(c1ccco1)N2)N1CCc2ccccc2C1 (stereo not given)	-10.9	61.1	10.9	74.6*
CC(=O)NCCc1ccc(S(=O)(=O)Nc2cccnc2)cc1	3.0	-85.2	-3.0	-30.8
O=C(Nc1nc(N2C(=O)c3ccccc3C2=O)n(-c2ccccc2)n1)c1ccccc1	x	11.1	x	x
COc1ccc(C)cc1NC(=O)CSc1nnc(CC(=O)Nc2ccccc2C)n1C	7.7	66.7*	-7.7	-5.9
